Consider 40 compounds from PubChem BioAssay (NCI).

Structures are written as SMILES. This is part of a sample that, as a whole, favours compounds with a hit. Of some 83,000 tested, about 20% had one in any assay.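 Single-concentration screen, 48 h exposure, 96-well plates. Endpoint: percent growth. Below 10 = active.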 A number with no mark means an inactive call. Calls of active or inactive are those of the source.

The first experiment has as its system MDA-MB-231 breast. Kind of experiment: NCI-60 one-dose screen, 48 h (100 = growth as untreated, 0 = no growth, -100 = all killed). The note with it: 10 µM unless noted.
Regarding `CN1CCN(Cc2ccc(/C=N/Nc3ccnc4cc(Cl)ccc34)cc2)CC1`, the growth was 71.5%. On to `Cc1ccc(C(=O)CSc2nnc(-c3ccc(-c4ccc(Cl)cc4)nc3C)o2)cc1`, for which the growth was 92.6%. On the same count and under the same terms, in the case of `Cc1ccccc1N1CCN(C2=C(Cl)C(=O)c3ncccc3C2=O)CC1` it was 88.3%; in that of `O=C1Nc2ccccc2/C1=C/c1ccc(OCC(=O)c2ccccc2)cc1`, 96.2%; in that of `CC1=C(C)C(=O)C(Nc2ccc3c(c2)OCCO3)=C(Br)C1=O`, 88.3%. As for `CCN(CC)c1ccc(/C=N/NC(=O)c2ccc(S(N)(=O)=O)cc2)c(O)c1`, the growth is 34%.

Consider `Cc1ccc(S(=O)(=O)NCCCNc2nc(Nc3ccc(N4CCN(C)CC4)cc3)nc3ccsc23)cc1`, for which the growth is 23%. On the same count and under the same terms, for `CN1CCN(Cc2ccc(NC(=O)c3cncc(C#Cc4cnc5ccc(NCCO)nn45)c3)cc2C(F)(F)F)CC1` the value was 1.53% (active); for `COC(=O)c1cccc(NC2=C(Cl)C(=O)c3nc(C)ccc3C2=O)c1`, 62.6%; for `O=C1Nc2cc(Cl)ccc2/C1=C\c1ccc(OCc2ccccc2)cc1`, 104%. On the same count and under the same terms, in the case of `Cc1ccc(-c2csc(N/N=C/c3cccs3)n2)cc1` it was 92.5%; in that of `O=[N+]([O-])c1ccc(NC(=S)NNC(=S)Nc2ccc(Br)cc2)cc1`, 91.6%.

The test system of the next experiment is RXF 393 renal. Described as above. The note with it: 10 µM unless noted.
For the compound `NC(=O)n1c(=O)n(-c2cccc(C(F)(F)F)c2)c(=O)c2cc(-c3ccc(F)cc3F)ccc21`, the growth is -2.52% (active). Turning to `O=C1CSC(c2cn(-c3ccccc3)nc2-c2ccc(Cl)cc2)N1c1ccccc1` (configuration not stated), the growth was 126%. On the same count and under the same terms, in the case of `COc1ccc(/C=N/NC(=O)CSc2nc(-c3cnccn3)cc(-c3cccs3)c2C#N)cc1` it was 39.7%; in that of `C#Cc1cc(OC)c(C(=O)Nc2ccc(F)cc2C(=O)Nc2cccc(S(=O)(=O)C(F)(F)F)c2)cn1`, -1.43% (active); in that of `CN1c2ccccc2Sc2cc(/C=N/Nc3ccnc4cc(Cl)ccc34)ccc21`, 82.2%. On the same count and under the same terms, for `O=C(/C=C/c1cccc(F)c1)c1cccc(OCCCOc2cccc(C(=O)/C=C/c3cccc(F)c3)c2)c1` the value was 70.1%; for `CN1CCN(Cc2ccc(NC(=O)c3cncc(C#Cc4cnc(N)nc4)c3)cc2C(F)(F)F)CC1`, 26.4%.

In the case of `O=C(CSc1nc2ccccc2c(=O)n1-c1ccc(Cl)c(Cl)c1)Nc1ccc(S(=O)(=O)Nc2ccc(Cl)nn2)cc1`, the growth is 88.1%.

With `Cc1[nH]c(C(=O)Nc2ccc(C(N)=O)cc2N2CCOC(C)C2)c(Cl)c1Cl` (configuration not stated), the growth was 102%. In the case of `N#Cc1nc(-c2ccccc2)oc1N1CCC(C2(C(F)(F)F)N=N2)CC1`, the growth was 99.4%. On to `C/C(=C(\c1ccc(O)cc1)c1ccc(OCCN2CCCCCC2)cc1)c1ccc(Cl)cc1`, for which the growth is -87.4% (active). Take `COc1ccc(C(=O)c2c(N)c(C#N)cn2-c2ccc(Cl)cc2Cl)cc1`: the growth is 97%.

As for `C#C[C@]1(O)CC[C@H]2[C@@H]3CC=C4c5sc(Nc6cccc(F)c6)nc5CC[C@]4(C)[C@H]3CC[C@@]21C`, the growth is -50.8% (active). On the same count and under the same terms, for `C[C@@H]1OCC2(CCN(c3cnc(C(=O)Nc4cc(F)cc5cccnc45)cn3)CC2)[C@@H]1N` the value was 65.4%; for `Cn1c(SCC(=O)c2ccc(F)cc2)nc2ccccc2c1=O`, 108%.

As for `O=C(CCCCCC/C=C\c1csc(Br)n1)NO`, the growth is 97%. On the same count and under the same terms, in the case of `COc1ccc(-c2cc(-c3ccc(N4CCOCC4)cc3)n3c(n2)nc2ccccc23)cc1OC` it was 72.8%; in that of `CN(C)c1cccc2c(S(=O)(=O)Nc3cccc(-c4csc(NC(=O)CCCCCN5CCN(CCO)CC5)n4)c3)cccc12`, 66.7%; in that of `O=c1nc(Nc2ccc([N+](=O)[O-])cc2O)sc2ccccc12`, 7.31% (active). Take `CCc1cc(OC(=O)N2CCC(N3CCCCC3)CC2)ccc1Nc1cc(-c2ccc(-n3cccn3)cc2)[nH]n1`: the growth is 52.5%. On the same count and under the same terms, in the case of `COc1ccc(-c2c(C(N)=O)c(N)n(Cc3nc4ccccc4[nH]3)c(=O)c2C#N)c(OC)c1` it was 117%.

As to `CCOC(=O)Nc1ccc2c(ccn2C(=O)c2cccc(F)c2)c1`, the growth is 19.3%. The same measure, in the same setting: in the case of `CN(C)CCCOc1ccc(C(=C(c2ccccc2)C2CCCC2)c2ccc(OCCCN(C)C)cc2)cc1` it was -83.1% (active). On to `CN1CCC[C@]2(C)[C@H]3CC[C@@H]4[C@@H]5[C@H]6OC[C@@]5(CCC6(C)C)CC[C@@]4(C)[C@]3(C)CC[C@H]2C1(C)C`, for which the growth is 74.5%. Still for that read-out and setting: in the case of `CNC(=O)c1cc(-c2ccc(NC(=S)Nc3cccc(C(F)(F)F)c3)cc2)nc2cccnc12` it was 107%; in that of `CC1(C)C=Cc2cc(/C(N)=N/C(N)=N/c3nc4ccccc4s3)ccc2O1`, 103%; in that of `C#Cc1cc(C(=O)Nc2ccc(CNCCN3CCOCC3)c(C(F)(F)F)c2)ccc1C`, 74.7%. On the same count and under the same terms, for `CC(C)(O)c1cncc(-c2ccc3ncc(C#N)c(N4CCc5cc(F)c(Cl)cc54)c3c2)c1` the value was -34.1% (active). On the same count and under the same terms, for `CN1CCN(Cc2ccc(/C=N/Nc3ccnc4cc(Cl)ccc34)cc2)CC1` the value was 74.6%. As to `Cc1ccc(C(=O)CSc2nnc(-c3ccc(-c4ccc(Cl)cc4)nc3C)o2)cc1`, the growth was 119%.

Turning to `Cc1ccccc1N1CCN(C2=C(Cl)C(=O)c3ncccc3C2=O)CC1`, the growth was -10.9% (active). `O=C1Nc2ccccc2/C1=C/c1ccc(OCC(=O)c2ccccc2)cc1`: the growth was 101%. Same read-out and setting: for `CC1=C(C)C(=O)C(Nc2ccc3c(c2)OCCO3)=C(Br)C1=O` the value was 100%; for `CCN(CC)c1ccc(/C=N/NC(=O)c2ccc(S(N)(=O)=O)cc2)c(O)c1`, -4.11% (active); for `Cc1ccc(S(=O)(=O)NCCCNc2nc(Nc3ccc(N4CCN(C)CC4)cc3)nc3ccsc23)cc1`, -59.3% (active). As to `CN1CCN(Cc2ccc(NC(=O)c3cncc(C#Cc4cnc5ccc(NCCO)nn45)c3)cc2C(F)(F)F)CC1`, the growth is -74.3% (active). For `COC(=O)c1cccc(NC2=C(Cl)C(=O)c3nc(C)ccc3C2=O)c1`, the growth was 59.7%.

On to `O=C1Nc2cc(Cl)ccc2/C1=C\c1ccc(OCc2ccccc2)cc1`, for which the growth is 114%. Still for that read-out and setting: for `Cc1ccc(-c2csc(N/N=C/c3cccs3)n2)cc1` the value was 115%; for `O=[N+]([O-])c1ccc(NC(=S)NNC(=S)Nc2ccc(Br)cc2)cc1`, 103%.
